Screens as filed in PubChem.
MITF primary = human MITF inhibition, primary screen; actives 0.91% (n = 650,000); O75030; AlphaScreen MITF homodimerization, bead proximity signal; inhibition, % at 2.6 µM; in the data active = inhibition above about 50%;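 note: 0% = vehicle wells with protein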
GPR151 activ = activators of human GPR151. activation, % at 11.2 µM. actives 1% (n = 650,000). PathHunter beta-arrestin GPR151 cells, luminescence. Q8TDV0; in the data active = activation above about 4.9%;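 note: 0% = median of compound wells and 100% = cells with positive control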
Target sequence (Q8TDV0 whole entry, looked up): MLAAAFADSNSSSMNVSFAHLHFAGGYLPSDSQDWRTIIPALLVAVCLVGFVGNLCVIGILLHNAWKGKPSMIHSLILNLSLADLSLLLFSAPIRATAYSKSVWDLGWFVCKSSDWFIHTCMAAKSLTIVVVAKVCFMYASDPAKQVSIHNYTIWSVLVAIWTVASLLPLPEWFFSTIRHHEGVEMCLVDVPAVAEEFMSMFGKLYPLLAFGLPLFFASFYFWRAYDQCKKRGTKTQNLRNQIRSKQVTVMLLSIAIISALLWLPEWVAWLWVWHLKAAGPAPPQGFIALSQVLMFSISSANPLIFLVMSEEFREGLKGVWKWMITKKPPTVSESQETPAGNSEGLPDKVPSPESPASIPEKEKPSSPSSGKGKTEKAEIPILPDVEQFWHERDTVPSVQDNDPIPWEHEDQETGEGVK
TEAD-YAP inh = TEAD-YAP interaction inhibition; HEK-TIYL cells, TEAD-Gal4/YAP UAS-luciferase luminescence; inhibition, % at 9.12 µM; actives 1.4% (n = 640,000); in the data active = inhibition above about 32%;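 note: 0% = median of test compound wells and 100% = reference inhibitor wells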
FBW7 act = activators of human E3 ligase FBW7 | Q969H0 | AlphaScreen FBW7–phospho-cyclin E peptide binding, activator screen | normalized activity (activation), % at 26.1 µM | actives 0.13% (n = 650,000); in the data active = normalized activity above about 1.9%;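 note: purified mutant Fbw7 with reduced substrate affinity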
* hit, by the source's call. The list is not random: actives were taken first. Their share in the collection is about 3.4%.

SMILES | MITF primary | GPR151 activ | TEAD-YAP inh | FBW7 act
CC(=O)Oc1cccc(C(=O)Nc2ccc(Br)cc2F)c1 | -5 | -3 | -28 | 0
O=C(c1cc([N+](=O)[O-])ccc1N1CCCCC1)N1CCN(c2ccccc2)CC1 | -1 | 1 | 48* | 0
CCOc1ccc(N2C(=O)c3cccc4cccc(c34)C2=O)cc1 | 1 | 2 | -4 | 0
Cc1cc(C)c2c(n1)nn1c(C)c(CCC(=O)NO)c(C)nc21 | -10 | -1 | -2 | 0
C=CCN(c1ccc(C(=O)NC(C(C)C)C(C)C)cc1)S(C)(=O)=O | -5 | 4 | -11 | 0
O=C(Nc1ccc(Br)cc1F)c1ccc(Cl)c([N+](=O)[O-])c1 | 18 | -1 | -12 | 0
CCOC(=O)c1ccc(N=CC2=C(O)c3ccccc3C2=O)cc1 | 2 | -1 | 48* | 0
CCN(CC)C(=O)c1ccc2nc(NC(=O)c3ccc(N)cc3)sc2c1 | 9 | -1 | 80* | 0
COc1cc(Br)cc2c1OC1(C=C2)c2ccccc2-c2ccccc2N1C (centres undefined) | 1 | 0 | 2 | 0
Oc1c(C(c2ccccc2Cl)N2CCOCC2)ccc2cccnc12 (centres undefined) | 62* | -1 | 84* | 0
O=C(CCl)Nc1c(C(O)(C(F)(F)F)C(F)(F)F)ccc2ccccc12 | 0 | 2 | 12 | 0
CC(C)Cc1ccc(S(=O)(=O)Nc2ccc3c(c2)n(C)c(=O)n3C)cc1 | 1 | 1 | 33* | 0
Cc1ccc(CNC(=O)C2C3C=CC(C3)C2C(=O)O)cc1 (centres undefined) | 10 | 0 | -2 | 0
COc1ccc(S(=O)(=O)Nc2nnc(-c3ccccc3Cl)s2)cc1 | -4 | 1 | 0 | 0
COc1ccc(CC(=O)Nc2cccc(-c3ccc4nncn4n3)c2)cc1 | -6 | 3 | -10 | 0
COc1ccc(-c2nc(NCc3nc4ccccc4[nH]3)c3ncn(C(C)C)c3n2)cn1 | 11 | 2 | 48* | 0
COc1ccccc1Oc1ccc(S(=O)(=O)Nc2ccc3c(c2)OCCO3)cc1 | 13 | 2 | 44* | 0
CCOC(=O)c1c(NC(=O)CSc2nnc(CNC(=O)c3cccc(OC)c3)n2-c2ccccc2OC)sc2c1CCCC2 | -17 | -1 | 7 | 0
CCC(C)(C)c1ccc(OCCOCC[n+]2ccccc2)c(C(C)(C)CC)c1 | 2 | 3 | 77* | 0
O=C(CSc1nnc2c(n1)[nH]c1ccccc12)Nc1ccc(C(=O)N2CCCCC2)cc1 | 10 | 1 | 34* | 0
c1cn(-c2ccc(Nc3nc(Nc4ccc(N5CCOCC5)cc4)c4[nH]cnc4n3)cc2)cn1 | 5 | 1 | 51* | 0
O=[N+]([O-])c1cccc(S(=O)(=O)NCCOc2ccccc2-c2ccccc2)c1 | 19 | -1 | 1 | 0
Cc1cc(C2C(C#N)=C(N)N(N(C)C)C3=C2C(=O)CC(c2ccccc2)C3)c(C)s1 (centres undefined) | -7 | 0 | 55* | 0
O=C1c2ccccc2C(=O)c2c1ccc(C(=O)OCC(=O)N1CCOCC1)c2[N+](=O)[O-] | 58* | -1 | 2 | 0
COc1ccc(CCNc2ccc3nncn3n2)c(OC)c1OC | 10 | 0 | 4 | 0
SMILES | MITF primary | GPR151 activ | TEAD-YAP inh | FBW7 act
CCN(CC)CCn1c2ccccc2n2cc(-c3ccc(Cl)c(Cl)c3)nc12 | -4 | -1 | 9 | 6.2*
CCOc1cc(Br)c(/C=C2/NC(=O)NC2=O)cc1OCC | 7 | 0 | 44* | 0
CCc1c(C)nc2c(C(=O)NCCc3ccccc3)c[nH]n2c1=O | 1 | 4 | 3 | 0
O=CC12c3ccccc3C(c3ccccc31)C1C(=O)N(c3ccc(Cl)cc3)C(=O)C12 (centres undefined) | 0 | 0 | 44* | 0
CC(Sc1nccn1C)C(=O)NC(c1ccccc1)c1ccccc1 (centres undefined) | -18 | 0 | -1 | 0
COc1ccc(O)c(CN[C@H]2C[C@@H](C(=O)NC(C)C)N(Cc3ccc4ccccc4c3)C2)c1 | -4 | 0 | -1 | 0
CCN(CC)S(=O)(=O)c1ccc2c(c1)c(=O)c(C(=O)N(C)CC(OC)OC)cn2C | 11 | 0 | 6 | 0
CCOC(=O)c1c(/N=c2\oc3c(OC)cccc3cc2C(=O)Nc2ccc(OC)cc2)sc2c1CCCC2 | -12 | 2 | 36* | 0
CCOc1ccc(NC(=O)C2C3CCCCC32)cc1 (centres undefined) | 6 | 1 | -76 | 0
CCOc1ccc(OCC)c(NC(=O)CN2CCN(c3ccccc3F)CC2)c1 | 21 | -1 | 1 | 1
Cc1cccc2c1[nH]c1nc(N/N=C\c3c[nH]c4ccccc34)nnc12 | -2 | -1 | 44* | 0
O=C(Nc1cccc(-c2nc3ccccc3o2)c1)c1cc(=O)c2ccccc2o1 | -2 | 0 | -1 | 0
CC(Cc1cnccn1)NC(=O)CCc1nnc(CCC2CCCCC2)o1 (centres undefined) | 2 | 2 | 4 | 0
CNC(=O)c1ccccc1Nc1cc(NC(=O)Cc2ccccc2OC)ncc1C(F)(F)F | 18 | -1 | 83* | 0
N#Cc1ccc(-c2cnc3ccc(NCCCO)nn23)cc1 | -17 | 0 | 50* | 0
O=C(CSc1nnc2ccc(-c3ccccc3)nn12)NCc1ccccc1 | 9 | 0 | 41* | 0
Fc1ccc(-c2cn3cc(Cl)ccc3n2)cc1 | 14 | -8 | 37* | 0
COc1cc2c(cc1NC(=O)c1[nH]c(C)c(C(C)=O)c1C)oc1ccccc12 | -2 | 2 | -8 | 0
Oc1ccccc1-c1cn2cc(Cl)ccc2n1 | 9 | -2 | -41 | 0
O=c1c(O)c(-c2cc(O)c(O)c(O)c2)oc2cc(O)cc(O)c12 | 82* | 0 | 2 | 0
O=C(/C=C/Nc1ccc(F)cc1F)c1ccccc1 | -23 | -2 | 84* | 0
Cc1sc2ncnc(N/N=C/c3ccccn3)c2c1C | 20 | -1 | 92* | -1
CC(OC(=O)c1cc(=O)c2ccccc2o1)C(=O)Nc1ccc2c(c1)OCCO2 (centres undefined) | 2 | -2 | -14 | 0
CCn1c2ccccc2c2cc(NC(=O)C(=O)NCCCOC)ccc21 | 18 | -1 | 40* | 0
COc1ccc(Cl)cc1NS(=O)(=O)c1ccc(OC)c(C)c1C | 9 | 0 | 42* | 0
SMILES | MITF primary | GPR151 activ | TEAD-YAP inh | FBW7 act
COc1cccc(CNC(=O)C(=O)NCC2CCCN2S(=O)(=O)c2ccc(C)cc2)c1 (centres undefined) | 3 | 3 | 41* | 0
N=c1sc2c(n1CC(=O)c1ccc(F)cc1)CCCC2 | -5 | -9 | 56* | 0
Cc1ccc(C)c(NC(=O)CN(C)S(=O)(=O)c2ccc(Br)cc2)c1 | -5 | 0 | 6 | 0
O=C1OC2(CCCCC2)OC(=O)C1=Cc1ccc(Br)o1 | 74* | -1 | -4 | 0
CN(C)CCC(O)c1ccc(S(C)=O)cc1 (centres undefined) | -7 | 0 | 9 | 0
COC(=O)COc1ccc(NC(=O)C(c2ccccc2)c2ccccc2)cc1 | 17 | 1 | -4 | 0
O=c1[nH]c(/C=C\c2ccc(O)c(O)c2)nc(O)c1[N+](=O)[O-] | 85* | -1 | 2 | 1
